Inhibition data for 60 molecules are collected here from PubChem BioAssay AID588475 (Sanford-Burnham Center for Chemical Genomics, 2011).

The campaign covered roughly 350,000 compounds. About 2,100 (0.6%) were called active. The sample holds actives, similar compounds and a random draw of the others, so the mix is not that of the screen. A number with no mark means an inactive call.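 How the source made its calls: active means inhibition of the ligand-induced calcium signal above about 50% at the single tested concentration (limit read from the data); inactive means the rest.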

A short description of this test: antagonists of CRF-BP/CRF-R2 complex, primary screen, cell-based, HEK293, calcium dye fluorescence, uHTS (AID 588475). The settings on record: CRF-induced calcium fluorescence, at 11.8 µM, stronger effect = higher value.
Broadly, the inhibition is the change of the read-out against control, counted positive when it falls. As to `CN(C)CCCO/N=C(\c1ccccc1)c1ccncc1`, the inhibition is 1.7%. Regarding `CCc1cc(=O)oc2c(C)c(OCC(=O)N3CC[C@@]4(O)CCCC[C@H]4C3)ccc12`, the inhibition was -9.77%. Take `CCc1ccc(C(=O)NC(=S)Nc2ccccc2N2CCOCC2)cc1`: the inhibition is 125% (active). With `[O-][N+]12CCCCC1CCCC2CO` (stereo not given) the figure was 8.6%. The result for `Cc1nc2c(-c3ccccc3)c(C)[nH]n2c(=O)c1Cl` reads 42.5%; that for `CNC(=O)/C(=C\C=C\c1ccccc1)NC(=O)c1ccc([N+](=O)[O-])cc1`, 4.28%. With `COC(=O)c1ccc(CSc2nc3ccccc3c(=O)n2-c2cccc(OC)c2)o1` the figure was 76.5% (active); with `Cc1cccc(-c2nc(CS(=O)CC(=O)NC(C)CCc3ccccc3)c(C)o2)c1` (stereo not given), -5.77%; with `O=C(Nc1nnc(C2=COCCO2)o1)c1ccc([N+](=O)[O-])s1`, -4.65%.

`O=C(NCc1ccncc1)c1cccc(NS(=O)(=O)c2ccc(F)c(F)c2)c1`: the inhibition is -1.96%.

In the case of `CCC(C)[C@H](NC(=O)N1CCn2c1nc1ccccc12)C(=O)NCc1ccc(OC)cc1` (stereo not given in full), the inhibition was 52.2% (active). With `O=C(O)C(NS(=O)(=O)c1cccc2nsnc12)c1ccccc1` (stereo not given) the figure was 8.07%; with `COc1ccc(-c2ccc(CCC(=O)O)n2NC(=O)c2ccc(C(C)(C)C)cc2)cc1`, 7.59%; with `CCCc1cc(=O)n2[nH]c(C)c(-c3ccc(Cl)cc3)c2n1`, 13.7%.

Consider `Cc1ccc(C(=O)Nc2ccccc2C(=O)NC2CCCCC2)cc1S(=O)(=O)N1CCOCC1`, for which the inhibition was 72.2% (active). With `O=C(Nc1ccc(S(=O)(=O)Nc2ccccn2)cc1)c1ccccc1` the figure was -0.79%.

For the molecule `Cc1ccc(S(=O)(=O)NC(=O)c2cccc(C)c2)cc1`, the inhibition is -9.88%. On to `COc1ccc(CCNC2=C(Cl)C(=O)N(Cc3ccccc3)C2=O)cc1OC`, for which the inhibition is 54% (active).

For the molecule `Cc1cnc(C(=O)N2CCCC(N3CCN(c4ccccc4F)CC3)C2)cn1` (stereo not given), the inhibition was 14.5%. For the molecule `CCCCCCNC(=O)O[C@]12C[C@@H](C(=O)OC)[C@@H](C(=O)OC)C[C@@]1(O)CN(S(=O)(=O)c1ccc(C)cc1)C2`, the inhibition is -0.13%. The result for `COCc1cc(=O)[nH]c(SC)n1` reads 9.17%. With `Cc1ccc(S(=O)(=O)N(CC(O)CN2CCCCC2)c2cccc([N+](=O)[O-])c2)cc1` (stereo not given) the figure was -12.3%; with `COc1cc(OC)cc(C(=O)Nc2ncc3c(n2)CC(C)(C)CC3=O)c1`, 20%; with `O=C(NC(Nc1nc2ccc([N+](=O)[O-])cc2s1)(C(F)(F)F)C(F)(F)F)c1ccccc1`, 56.4% (active). As to `CCOC(=O)N1CCN(S(=O)(=O)c2cc3c(cc2C)NC(=O)CO3)CC1`, the inhibition was -1.54%. As to `COc1ccc(C)cc1NC(=O)Nc1ccccc1SC`, the inhibition was 23.5%. Regarding `O=C(CSC1=Nc2ccccc2C2=NC(c3ccccc3)C(=O)N12)NCC1CCCO1` (stereo not given), the inhibition was 10.2%. For the molecule `O=[N+]([O-])c1ccc(C(S(=O)(=O)Cc2ccccc2)S(=O)(=O)Cc2ccccc2)cc1`, the inhibition was 5.72%.

Turning to `COc1ccc2nc(N3C(=O)C(O)=C(C(=O)c4ccco4)C3c3ccco3)sc2c1` (stereo not given), the inhibition is 3.47%. With `Cc1ccc(C(=O)c2coc3ccc(O)c(CN(C)C)c23)cc1` the figure was -15.4%; with `Cc1cc(=O)n2nc(N3CCC(C(=O)Nc4c(F)c(F)c(F)c(F)c4F)CC3)sc2n1`, 88.8% (active); with `O=S(=O)(CCc1nc2ccccc2o1)c1ccc(Cl)cc1`, -6.01%. For the molecule `O=C(CCNC(=O)Cn1ccc2ccccc2c1=O)NCCC1=CCCCC1`, the inhibition is -1.26%. The result for `COc1cccc(CNC(=O)CCN2C(=S)NC(C)(C)CC2C)c1` (stereo not given) reads 3.81%; that for `CCn1cc(/C=C2/SC(=S)NC2=O)c(C)n1`, 13.4%; that for `O=C(N[C@H]1C/C=C\C(c2cccc(F)c2)N(Cc2ccccc2)C(=O)C1)OCC1c2ccccc2-c2ccccc21` (stereo not given in full), 98.1% (active). With `CCOC(=O)C1=NNC2(c3ccc(Cl)cc3)C(=O)N(c3cc(C)cc(C)c3)C(=O)C12` (stereo not given) the figure was 17.3%; with `O=C(CN(c1cccc(Cl)c1)S(=O)(=O)c1ccccc1)NN=C1CCCC1`, -7.21%. With `FC(F)(F)c1cc(-c2ccco2)nc(NCc2ccc(Cl)cc2)n1` the figure was -24.6%. For `C=CCSc1nnc(N2C(=O)C(O)=C(C(=O)c3ccco3)C2c2ccc(F)cc2)s1` (stereo not given), the inhibition is 17.8%. With `Nc1nc(SCC(=O)Nc2cc(C(F)(F)F)ccc2Cl)[nH]c(=O)c1NC(=O)c1ccco1` the figure was 0.81%; with `CC(=O)NNC1=Nc2ccccc2N(C)C(C)C1` (stereo not given), 19%; with `Cc1ccccc1Nc1scc(-c2ccc(Br)cc2)[n+]1-c1ccccc1C`, 56.5% (active). On to `COc1cc(C)nc(N2CCCC(C(=O)NCC(C)C)C2)n1` (stereo not given), for which the inhibition is -9.18%. Turning to `O=C(Nc1cccc(F)c1)c1coc(=O)c(Br)c1`, the inhibition is 102% (active). Regarding `CCOc1cc(C2C(C(=O)OC)=CN(C3CCCC3)C=C2C(=O)OC)cc(Br)c1O`, the inhibition is 50.2% (active). With `O=C(O)C1=C(C(=O)O)C2CCC1C2` the figure was 17.1%. With `CC(NC(=O)COC(=O)C1CCN(S(=O)(=O)c2ccccc2C(F)(F)F)CC1)c1ccccc1` (stereo not given) the figure was -1.56%; with `COC(=O)C1=CN(Cc2ccc(OC)cc2)C=C(C(=O)OC)C1c1ccc(O)c(OC)c1`, -26.4%; with `N=C1C(c2nc3ccccc3s2)=C(O)CN1NC(=O)c1ccc([N+](=O)[O-])cc1`, 18.1%.

For `Cc1nc2ccc(NC(=O)c3cccc(S(=O)(=O)N4CCOCC4)c3)cc2s1`, the inhibition is 116% (active). Take `O=C(Nc1cccc(C(=O)O)c1)/C(=C\c1ccccc1)NC(=O)c1ccc(Br)o1`: the inhibition is 12.3%. For `O=C(Cc1cccs1)N/N=C/c1ccc(OCc2ccccc2)cc1`, the inhibition was -49.7%. The result for `Cc1ccc(C)c(C(=O)COC(=O)Cn2[nH]c(=O)c3ccccc3c2=O)c1` reads 6.49%; that for `COc1cc(CNCc2cccs2)cc(Br)c1OC`, 4.12%.

As for `CCOc1ccc(N(CC(=O)Nc2ccccc2F)S(=O)(=O)c2c(C)[nH]c(=O)[nH]c2=O)cc1`, the inhibition was -6.15%. The result for `CC1Cc2ccccc2N1C(=O)Cn1cnc2ccccc2c1=O` (stereo not given) reads 0.2%; that for `CCCOc1cccc(C(=O)Nc2nnn(CCC)n2)c1`, -20.2%; that for `COc1ccc(C(=O)NC(=S)Nc2ccc(Cl)cn2)cc1OC`, -25.3%. With `CNC(=O)C[C@H]1C(=O)N(Cc2ccccc2)C[C@@H]1CSC`, the inhibition is -10.7%.
